Screen size: about 16,000 compounds; about 2,600 (16%) were called active. Not shown: some 20% with an inconclusive outcome. The call rests on the fitted dose curve; in most records, active means well fitted curve in the direction sought with a large enough effect; inconclusive means small, poorly fitted or top-dose-only effect, or effect the other way; inactive means no such curve, though single readings can be large or run the other way. The list is a sample of the results.
Target: Cytochrome P450 2D6 (Homo sapiens) (UniProt P10635)
Sequence (P10635 whole entry, looked up): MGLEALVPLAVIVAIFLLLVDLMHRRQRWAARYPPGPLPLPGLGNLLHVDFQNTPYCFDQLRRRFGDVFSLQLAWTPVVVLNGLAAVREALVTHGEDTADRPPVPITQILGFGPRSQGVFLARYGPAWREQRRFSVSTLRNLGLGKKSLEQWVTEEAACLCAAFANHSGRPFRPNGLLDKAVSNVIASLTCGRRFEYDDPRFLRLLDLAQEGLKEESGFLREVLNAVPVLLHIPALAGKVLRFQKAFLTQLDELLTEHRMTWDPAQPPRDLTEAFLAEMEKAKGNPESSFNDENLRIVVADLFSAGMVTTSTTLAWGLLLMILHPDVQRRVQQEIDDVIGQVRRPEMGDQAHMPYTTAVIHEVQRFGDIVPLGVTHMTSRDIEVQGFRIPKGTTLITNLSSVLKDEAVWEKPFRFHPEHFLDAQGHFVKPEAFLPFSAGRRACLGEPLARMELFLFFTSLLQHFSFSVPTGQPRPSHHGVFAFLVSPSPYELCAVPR
Test: Cytochrome panel assay with activity outcomes
Conditions: recombinant CYP, pro-luciferin dealkylation, luminescence, p450-cyp2d6; series mostly up to 57.1 µM
On the % scale 0 is the no-effect control and ±100 the full control effect.

Structure (SMILES) | AC50 | activity, negative = inhibition
O=C(c1ccco1)N1CCC2(CCCN(C(c3ccccc3)c3ccccc3)C2)CC1 | 10 µM (active) | –
COc1cc2c(cc1OC)/C(=C/C(=O)N1CCOCC1)NC(C)(C)C2 | 2.82 µM (active) | –
Cc1onc(-c2ccccc2)c1C(=O)NC(CC(=O)O)c1ccc(OC(C)C)cc1 (stereo unspecified) | inactive | –
CCc1cc2c(=O)c(-c3nc4ccccc4n3C)c(C)oc2c(CN(CC)CC)c1O | inactive | –
Cc1noc(C)c1-c1ccc2ncnc(NC3CCNCC3)c2c1 | inactive | –
O=C(NCc1cc(F)cc2c1OCCO2)[C@H]1C[C@@H]1[C@H](NP(=O)(c1ccccc1)c1ccccc1)c1ccccc1 | inactive | –
COc1ccc(NC(=O)N2CC3(CCN(C(=O)c4ccc(OC)cc4)CC3)C2)cc1 | inactive | –
O=C(c1ccccc1)c1ccc2n1CC[C@H]2C(=O)O | inactive | –
CC(=O)Oc1cc(C(F)(F)F)ccc1C(=O)O | inactive | –
CCCS(=O)(=O)N1CCCC(C(=O)NCCCN2CCN(c3ccccc3F)CC2)C1 (stereo unspecified) | 10 µM (active) | –
CCC(=O)Nc1ccccc1C(=O)OCC(=O)c1ccccc1 | inactive | –
Cc1cc(C(=O)Nc2c(C)n(C)n(-c3ccccc3)c2=O)c2ccccc2n1 | inactive | –
COCc1c(C(N)=O)nnn1-c1nonc1N | inactive | –
CCOc1ccc2nc(C)cc(Nc3ccc4c(c3)OCCO4)c2c1 | 1.58 µM (active) | –
O=C(O)c1ccc(S(=O)(=O)N=Nc2c(O)[nH]c3ccccc23)cc1 | – | 17% [at 11.4 µM] (inactive)
Cc1ccc(NC(=S)N2CCN(CCN3C(=O)c4cccc5cccc(c45)C3=O)CC2)cc1 | inactive | –

Structure (SMILES) | AC50 | activity, negative = inhibition
COC(=O)c1cnn(C(=O)c2ccccc2Br)c1N | inactive | –
COc1ccc(Cc2nnc(NC(=O)c3cccc([N+](=O)[O-])c3C)s2)cc1 | inactive | –
CC1(C)CC(=O)c2c(Cc3ccccc3)n[nH]c2C1 | inactive | –
c1cncc(CNc2ccnc(-c3ccc4c(c3)OCO4)n2)c1 | 10 µM (active) | –
COCCNC(=O)CCn1c(=O)oc2ccccc21 | inactive | –
O=C(Nc1ccc2ncccc2c1)Nc1ccc2ncccc2c1 | – | -10.5% [at 11.4 µM] (inactive)
C/C(=N\NC(=O)C1CC1c1ccccc1)c1cccs1 (stereo unspecified) | inactive | –
CN(C)c1ccc(-c2ccc3ncnc(N4CCNCC4)c3c2)cc1 | 12.6 µM (active) | –
O=P(O)(O)O[C@@H]1O[C@H](CO)[C@@H](O)[C@H](O)[C@@H]1O | – | 9.85% [at 11.4 µM] (inactive)
CN(C)c1ncc2nc(-c3cccs3)c(=O)n(C[C@H]3CCCO3)c2n1 | inactive | –
C/C(CC(=O)Nc1ccccn1)=N\NC(=O)C(=O)Nc1cccc(Cl)c1C | inactive | –
O=C(NCc1ccco1)c1cc(C(=O)C2CC2)c[nH]1 | inactive | –
O=C(COc1cccc2ccccc12)N1c2ccccc2CCc2ccccc21 | inactive | –
Cn1c(=O)c2[nH]c(CSCc3ccccc3)nc2n(C)c1=O | – | -20.6% [at 11.4 µM] (inactive)
COc1cc2nncc(SCc3ccc(Cl)c(Cl)c3)c2cc1OC | – | 1.56% [at 11.4 µM] (inactive)

— PubChem BioAssay AID1851 (National Center for Advancing Translational Sciences (NCATS), 2009)
